The subject of one assay is Staphylococcus aureus. The assay is described as follows: Antibacterial activity against Staphylococcus aureus MRSA ATCC 43300 (CO-ADD:GP_020); MIC in CAMBH media using NBS plates, by Resazurin F(560/590). Format: functional. Particulars: Concentration 20 uM, ASSAY_TEST Inhibition of Bacterial Growth, detection method Resazurin, Fluorescence (ex560/em590), MEDIA CAMHB, plate type 384well, CORNING #3640, time 18 hr.

Another assay has as its system Acinetobacter baumannii. Kind of assay: Antibacterial activity against Acinetobacter baumannii ATCC 19606 (CO-ADD:GN_034); MIC in CAMBH media using NBS plates, by Resazurin F(560/590). Format: functional. To be noted: Concentration 20 uM, ASSAY_TEST Inhibition of Bacterial Growth, detection method Resazurin, Fluorescence (ex560/em590), MEDIA CAMHB, plate type 384well, CORNING #3640, time 18 hr.

The subject of the next assay is Escherichia coli. The assay is described as follows: Antibacterial activity against Escherichia coli ATCC 25922 (CO-ADD:GN_001); MIC in CAMBH media using NBS plates, by Resazurin F(560/590). Format: functional. Particulars: Concentration 20 uM, ASSAY_TEST Inhibition of Bacterial Growth, detection method Resazurin, Fluorescence (ex560/em590), MEDIA CAMHB, plate type 384well, CORNING #3640, time 18 hr.

The next assay deals with Klebsiella pneumoniae. Particulars: Concentration 20 uM; ASSAY_TEST Inhibition of Bacterial Growth; detection method Absorption (OD600); MEDIA CAMHB; plate type 384well; NBS; CORNING #3640; time 18 hr.
For a further assay, the system named is Candida albicans. Particulars: 20 µM.
The next assay has as its system Cryptococcus neoformans. Particulars: Concentration 20 uM; ASSAY_TEST Inhibition of Fungal Growth; detection method Resazurin; Absorption (OD600-OD570); plate type 384well; NBS; CORNING #3640.

The structures appear in SMILES notation. For part of these data: Results with a measured potency or affinity are listed apart.

Turning to `Cn1c(=O)c2c(nc(OCCc3ccccc3)n2C)n(C)c1=O`, the Inhibition was 6.63% in the assay with Staphylococcus aureus; -9.02% with Acinetobacter baumannii; 8.83% with Escherichia coli; 12.12% in the assay with Klebsiella pneumoniae; 3.96% with Candida albicans; -6.56% with Cryptococcus neoformans.
Turning to `CCOc1ccc2sc(NS(=O)(=O)c3ccc(N)cc3)nc2c1`, the Inhibition with Staphylococcus aureus is -6.39%; with Acinetobacter baumannii, -10.5%; in the assay with Escherichia coli, 7.14%; in the assay on Klebsiella pneumoniae, 12.93%; in the assay on Candida albicans, 4%; with Cryptococcus neoformans, -12.92%.
`C=CCN=C(S)Nc1cccc([N+](=O)[O-])c1`: the Inhibition in the assay with Staphylococcus aureus was -6.7%; with Acinetobacter baumannii it was -8.3%; in the assay with Escherichia coli, 0.98%; in the assay with Klebsiella pneumoniae it was 6.17%; with Candida albicans, 0.93%; with Cryptococcus neoformans, -2.12%.
Consider `Nc1ncnc2c1ncn2C1C=C(CO)C(O)C1O` (stereo not drawn), for which the Inhibition with Staphylococcus aureus is 4.94%; with Acinetobacter baumannii, -16.45%; with Escherichia coli, 9.33%; with Klebsiella pneumoniae, 9.87%; with Candida albicans, 1.07%; with Cryptococcus neoformans, -6.12%.
Consider `COCC(=O)Oc1cc(-c2ccc(C)cc2C)c(OC(=O)COC)c(-c2ccc(C)cc2C)c1`, for which the Inhibition in the assay on Staphylococcus aureus was 8.14%; in the assay with Acinetobacter baumannii it was -8.27%; with Escherichia coli, 6.56%; with Klebsiella pneumoniae it was 4.04%; in the assay on Candida albicans, 7.18%; with Cryptococcus neoformans, -1.11%.
Consider `Cc1nc2ccc(Cl)cn2c1[N+](=O)[O-]`, for which the Inhibition in the assay with Staphylococcus aureus was 1.58%; in the assay on Acinetobacter baumannii, 13.48%; with Escherichia coli, -8.75%; with Klebsiella pneumoniae it was 13.85%; in the assay with Candida albicans, 5.38%; in the assay with Cryptococcus neoformans it was -3.42%.
`Cc1nc(O)c(Cc2ccccc2O)c(-c2ccccc2)n1`: the Inhibition was 22.69% in the assay with Staphylococcus aureus; -8.89% in the assay with Acinetobacter baumannii; 10.21% in the assay with Escherichia coli; 16.82% with Klebsiella pneumoniae; 2.26% in the assay on Candida albicans; 5.06% with Cryptococcus neoformans.
On to `O=C1c2ccccc2C(=O)c2c1cccc2-n1nnc2ccccc21`, for which the Inhibition was 8.87% with Staphylococcus aureus; -5.95% with Acinetobacter baumannii; 13.14% in the assay with Escherichia coli; 0.02% in the assay on Klebsiella pneumoniae; 0.12% with Candida albicans; -17.13% with Cryptococcus neoformans.
Consider `Nc1ccc(SCc2nc3cccc4c3n2CCC4)cc1`, for which the Inhibition in the assay on Staphylococcus aureus was 3.62%; with Acinetobacter baumannii, -8.53%; in the assay on Escherichia coli it was 10.5%; in the assay on Klebsiella pneumoniae, 16.5%; in the assay with Candida albicans it was -0.32%; with Cryptococcus neoformans, -14.91%.
`CCCCCOc1ccc(N2C(=O)C(C)CNC2=S)cc1` (stereo not drawn): the Inhibition in the assay on Staphylococcus aureus was 15.96%; in the assay with Acinetobacter baumannii, 8.82%; in the assay with Escherichia coli, 2.34%; in the assay with Klebsiella pneumoniae, 9.59%; with Candida albicans, -1.3%; in the assay with Cryptococcus neoformans it was -8.51%.
Turning to `CCOC(=O)N1C/C(=C\c2ccccc2)C(=O)/C(=C/c2ccccc2)C1`, the Inhibition in the assay on Staphylococcus aureus was 10.93%; in the assay with Acinetobacter baumannii it was 7.26%; with Escherichia coli, 0.16%; in the assay with Klebsiella pneumoniae, 12.83%; with Candida albicans it was 6.37%; with Cryptococcus neoformans it was -7.05%.
Turning to `Cn1nc(NC(=O)C(F)(F)F)c2ncc(-c3ccc(Cl)cc3)nc21`, the Inhibition in the assay with Staphylococcus aureus was 20.42%; with Acinetobacter baumannii, 13.75%; with Escherichia coli, 1.31%; in the assay with Klebsiella pneumoniae, 13.33%; in the assay on Candida albicans, 2.95%; in the assay on Cryptococcus neoformans, -3.57%.
For `Cc1ccc(/C=C2\CCOC2=O)cc1`, the Inhibition with Staphylococcus aureus was 9.11%; in the assay with Acinetobacter baumannii, -13.71%; with Escherichia coli, 3.05%; in the assay with Klebsiella pneumoniae, 29.06%; in the assay with Candida albicans, 11.6%; with Cryptococcus neoformans it was 1.19%.
Turning to `O=C(O)c1cc(Cl)nnc1O`, the Inhibition is 15.87% with Staphylococcus aureus; -4.6% with Acinetobacter baumannii; 13.02% with Escherichia coli; -7.82% in the assay with Klebsiella pneumoniae; -1.79% in the assay on Candida albicans; -6.94% in the assay with Cryptococcus neoformans.
As for `O=C(C(=O)c1cccnc1)c1cccnc1`, the Inhibition is 7.87% in the assay with Staphylococcus aureus; -9.17% in the assay with Acinetobacter baumannii; 12.61% with Escherichia coli; 6.86% with Klebsiella pneumoniae; -0.57% with Candida albicans; -3.14% in the assay on Cryptococcus neoformans.
On to `N#C/C(=C\c1cccnc1)c1ccc(Br)cc1`, for which the Inhibition with Staphylococcus aureus was -11.66%; in the assay on Acinetobacter baumannii it was -1.77%; in the assay on Escherichia coli it was -11.06%; in the assay with Klebsiella pneumoniae, 8.56%; in the assay with Candida albicans, 35.8%; with Cryptococcus neoformans, -4.26%.
Turning to `CCOc1cc2c(Cl)ncnc2c(OCC)c1OCC`, the Inhibition with Staphylococcus aureus is 4.34%; in the assay on Acinetobacter baumannii it was -8.17%; in the assay with Escherichia coli, 3.68%; with Klebsiella pneumoniae it was 0.85%; in the assay on Candida albicans it was 2.82%; in the assay on Cryptococcus neoformans, -6.05%.
`Nc1n[nH]c(Nc2ccccc2)n1`: the Inhibition in the assay with Staphylococcus aureus was 19.31%; in the assay on Acinetobacter baumannii, 2.24%; with Escherichia coli it was 12.19%; in the assay with Klebsiella pneumoniae, 2.99%; in the assay on Candida albicans it was -0.65%; with Cryptococcus neoformans, -7.66%.
With `Cn1c(=O)c2nc(N3CCCCC3)[nH]c2n(C)c1=O`, the Inhibition in the assay with Staphylococcus aureus was 0.06%; with Acinetobacter baumannii, -5.37%; in the assay with Escherichia coli it was 9.83%; in the assay on Klebsiella pneumoniae it was 1.37%; in the assay with Candida albicans, -1.65%; in the assay on Cryptococcus neoformans, -9.97%.
For `Cc1ccc(Nc2c(O)ncnc2O)cc1C`, the Inhibition in the assay on Staphylococcus aureus is -23.26%; in the assay on Acinetobacter baumannii it was -4.13%; in the assay with Escherichia coli it was -16.23%; with Klebsiella pneumoniae, 1.1%; in the assay on Candida albicans, 0.31%; in the assay on Cryptococcus neoformans, 16.78%.
`CCOC(=O)Nc1ccc2nc(N3CCCCCC3)sc2c1`: the Inhibition was 14.81% in the assay with Staphylococcus aureus; 14.56% with Acinetobacter baumannii; 8.66% in the assay with Escherichia coli; 9.37% in the assay on Klebsiella pneumoniae; 0.84% with Candida albicans; -12.19% in the assay with Cryptococcus neoformans.
`Clc1ccc(Oc2nc3c(Cl)cccc3s2)cc1Cl`: the Inhibition in the assay with Staphylococcus aureus is 12.48%; with Acinetobacter baumannii it was 12.9%; with Escherichia coli it was 4.52%; in the assay with Klebsiella pneumoniae it was 1.06%; in the assay on Candida albicans, 1.36%; with Cryptococcus neoformans, -15.72%.
As for `COc1ccc(/C(C#N)=C/c2ccccn2)cc1`, the Inhibition in the assay with Staphylococcus aureus was 30.75%; in the assay on Acinetobacter baumannii, -12.49%; in the assay with Escherichia coli, 21.69%; in the assay with Klebsiella pneumoniae, 10.64%; in the assay with Candida albicans, 7.54%; in the assay with Cryptococcus neoformans, 8.53%.

Source of the values: ChEMBL document CHEMBL4296182, “CO-ADD screening of NIH NCI Diversity Set V”.
